# Reference: PubChem BioAssay AID686979 (National Center for Advancing Translational Sciences (NCATS), 2013)
# Screen size: about 420,000 compounds; about 50,000 (12%) were called active. Entries that show only a call come without a potency. Another 26% or so got no clear call; they are omitted. The call rests on the fitted dose curve; in most records, active means well fitted inhibition curve with a large enough effect; inconclusive means small, poorly fitted or top-dose-only effect; inactive means flat fitted curve, though single readings scatter. For the sample, actives were picked, then their nearest neighbours and some compounds at random.
# Experiment: qHTS for Inhibitors of human tyrosyl-DNA phosphodiesterase 1 (TDP1): qHTS in cells in presence of CPT; further: nearly all actives have a fitted effect of over 55% in size
# Conditions: chicken DT40 Tdp1-/-;hTDP1 cells + 20 nM CPT, ATP luminescence, 48 h; series mostly up to 46.2 µM
# Description: Human tyrosyl-DNA phosphodiesterase 1 (TDP1) is a novel repair gene, and we propose to use it as a new target for anticancer drug development. TDP1 is not an essential protein, but under treatment with topoisomerase I poison (camptothecin: CPT), TDP1 works as a critical factor for cell survival. To directly identify novel TDP1 inhibitors active in a cellular environment, we have knocked-out the Tdp1 gene in chicken DT40 cells (Tdp1-/-) and generated a complemented counterpart cells that contains a stable transfection of the human TDP1 gene (Tdp1-/-;hTDP1 cells). For the primary screen, Tdp1-/-;hTDP1 cells will be exposed to small molecules in the presence or absence of CPT, and their growth kinetics will be evaluated after 48 hours by measuring ATP activity. […] The hit compounds will then be evaluated in the presence or absence of CPT using Tdp1-/- cells. […] In tertiary assays, biochemical gel-based assays will be used to assess whether the hit compounds specifically target TDP1. To this end, we have screened this cell line against the MLSMR in two primary screens. In one screen we add CPT and in the other we screen in the absence of CPT; this AID represents the screen where CPT was present. NIH Chemical Genomics Center [NCGC] NIH Molecular Libraries Probe Centers Network [MLPCN] MLPCN Grant: MH095538 Assay Submitter (PI): Yves Pommier, NCI
# DT40-hTDP1 cells with 20 nM Camptothecin (add 20 microL of 1 mM CPT stock in 1 L of cell culture medium) were dispensed at 400 cells/5microL/well in tissue culture treated 1536-well white wall/solid bottom assay plates (Greiner Bio-One North America, NC, U.S.A.) using a Multidrop Combi 8 channel dispenser (Thermo Fisher, Waltham, MA, USA). 23 nL compounds and controls were transferred using the pin tool (Kalypsys, San Diego, CA, USA) to the assay plates. The assay plates were then incubated at 37 masculineC for a minimum 48 hr. Three microL of Cell Titer Glo solution was added to the plates and incubated at RT in dark for 30 min. Luminescence was read using ViewLux (Perkin Elmer) with 1 sec exposure slow speed, high gain and 2x binning.
# Potency means the concentration at half of the fitted maximal effect.
row,Compound,Potency
1,CC1(C)[C@@H]2CC[C@@]1(C)[C@H](OC(=O)CSC#N)C2,inactive
2,Cc1ccc(-c2csc(C(C#N)=C(O)CN3CCN(C(=O)c4ccco4)CC3)n2)cc1,inactive
3,CCN(CC)CCCNC(=S)N(CCO)Cc1cc2cc3c(cc2[nH]c1=O)OCO3,inactive
4,COCCNc1nc(-c2ccccc2)nc2c1oc1ccccc12,inactive
5,Cc1ccc(S(=O)(=O)N2CCCC(C(=O)N3CCN(C)CC3)C2)cc1 (stereo not given),inactive
6,Cc1ccccc1C1=NC(C(F)(F)F)(C(F)(F)F)c2c(n(-c3ccc(F)cc3)c(=O)[nH]c2=O)N1,18.4 µM (active)
7,CC(C)(C)OC(=O)C[C@@H]1C/C=C\C[C@@H](CC(=O)NCCO)C(=O)N[C@H](Cc2c[nH]c3ccccc23)COC1=O,inactive
8,COc1cc(NC(=O)Cn2nc(-c3ccc(C)c(C)c3)ccc2=O)cc(OC)c1,20.6 µM (active)
9,Cc1ccc(N2CC(C(=O)Nc3cc(Cl)ccc3-n3cncn3)CC2=O)cc1 (stereo not given),inactive
10,CCOc1ccc(C(=O)Nc2ccc(S(=O)(=O)NCC3CCCO3)cc2)cc1OCC (stereo not given),inactive
11,CC(C)OCCCNc1nc2c(c(=O)n(Cc3ccccc3F)c(=O)n2C)n1C,inactive
12,CC(C)N1CCc2c(sc(NC(=O)Cc3ccccc3)c2C#N)C1,inactive
13,N=c1oc2ccccc2cc1C(=O)N/N=C/c1ccccc1,inactive
14,Nc1nc(SC23CC4CC(CC(C4)C2)C3)ns1,inactive
15,O=C(COC(=O)CNC(=O)C1CCCCC1)NCc1ccccc1,inactive
16,CC(C)CC(=O)N/C(N)=N/c1nc2ccccc2s1,23.1 µM (active)
17,COC(=O)C1=C(C)N(Cc2ccccc2)C(=NCCCOC(C)C)N[C@H]1c1ccccc1,6.51 µM (active)
18,CC1(c2ccccc2)NC(=O)N(CC(=O)Nc2cc(Cl)ccc2N2CCOCC2)C1=O (stereo not given),inactive
19,C/C(N)=C(/C#N)C(=O)COC(=O)c1cc(-c2ccc(C)cc2)nc2ccccc12,inactive
20,COc1cc(C(=O)Nn2c(O)c(C3=c4ccccc4=NC3=O)sc2=S)ccc1O,inactive
21,O=C(NCc1ccccc1)C(c1cccnc1)N(C(=O)c1csnn1)c1ccc(F)cc1 (stereo not given),inactive
22,O=[N+]([O-])c1ccc2nc(-c3ccccn3)[nH]c2c1,0.651 µM (active)
23,N#Cc1nc(-c2ccc(OCc3ccccc3)cc2)oc1NCCCN1CCOCC1,20.6 µM (active)
24,CN1CCN(C(=O)N2c3ccccc3CCc3ccccc32)CC1,inactive
25,CC1=NN(C(N)=S)C(=O)C1N=Nc1cc(Cl)ccc1Cl (stereo not given),inactive
26,Cc1ccc(C(=O)NCCNC(=O)c2cnccn2)cc1,inactive
27,Oc1ccccc1/C=N/n1c(-c2cccs2)n[nH]c1=S,inactive

row,Compound,Potency
1,Cc1csc(NC(=O)Nc2ccccc2[N+](=O)[O-])n1,inactive
2,COC(=O)C1=C(C)NC(=O)CC1c1ccccc1OC (stereo not given),inactive
3,Cc1ccc2cccc([N+](=O)[O-])c2n1,inactive
4,CC(=O)N1CCC2(CCCN(Cc3ccccc3)C2)CC1,inactive
5,CCC1(CC)NC(=O)N(CC(=O)OCC(=O)c2cc(C)c(C)cc2C)C1=O,inactive
6,Clc1cccc[n+]1CCCC[n+]1ccccc1Cl,inactive
7,CCCOc1ccc(Cc2c(O)nc(SC)[nH]c2=O)cc1C,inactive
8,CCOc1ccc(CN2CCN(Cc3ccc4cc(F)ccc4n3)CC2CCO)cc1 (stereo not given),inactive
9,O=C(Nc1ccccc1Cl)N1CCC(CN2CCCCC2)CC1,inactive
10,CCCNC(=O)N1CCC(c2ccc3c(c2)OCO3)CC1,inactive
11,O=C(CO/N=C/c1ccccc1O)NNC(=O)c1ccccc1Cl,0.461 µM (active)
12,Cc1cc(OC(C)C(=O)Nc2sc3c(c2C(N)=O)CCCC3)ccc1Cl (stereo not given),inactive
13,N#CC1(Nc2ccc3c4c(cccc24)CC3)CCCCC1,inactive
14,Nc1nnc(SCC(=O)NCC(=O)Nc2ccc(F)c(F)c2F)s1,inactive
15,CCn1c(COc2ccccc2)nnc1SCC(=O)NCc1ccco1,inactive
16,CCOc1ccc(CCNC(=O)Cn2nc(CC)n3c(cc4sc(CC)cc43)c2=O)cc1OCC,16.4 µM (active)
17,CCCCN(C(=O)c1ccc(S(=O)(=O)N2CCOCC2)cc1)C1CCS(=O)(=O)C1 (stereo not given),inactive
18,Cc1ccc(S(=O)(=O)NC2(C(F)(F)F)NC(=O)N(CCc3ccccc3)C2=O)cc1 (stereo not given),inactive
19,Cc1ccccc1NC(=O)CCNS(=O)(=O)c1ccc2[nH]c(=O)oc2c1,inactive
20,O=C(CSc1nnc(-c2ccccc2O)o1)NC1CCCCC1,inactive
21,Cc1cc(C)cc(NC(=O)CCS(=O)(=O)c2cc3c4c(c2)CCN4C(=O)CC3)c1,inactive
22,CC(=O)Nc1ccc(-c2nc3ccccc3o2)cc1,inactive
23,COc1ccccc1OCc1nnc(SCC(N)=O)n1-c1ccccc1,inactive
24,CCN(CC)CCNC(=O)CN1N=C(c2ccc(OC)cc2)CCC1=O,inactive
25,COc1ccc(OC)c(NC(=O)c2sc3nc(C)cc(C)c3c2N)c1,inactive
26,Cn1nnnc1SCc1cc(=O)[nH]c2ccccc12,inactive
27,Cc1oc2ncnc(N3CCCCC3)c2c1C(=O)N1CCN(c2cccc(Cl)c2)CC1,16.4 µM (active)

row,Compound,Potency
1,Cc1ccc(-c2cc(C(=O)NC3CCN(Cc4ccccc4)CC3)c3ccccc3n2)cc1,14.6 µM (active)
2,CCc1ccc(C2CC(=O)c3c([nH]c(C(=O)OCc4ccc(C)cc4)c3C)C2)cc1 (stereo not given),6.51 µM (active)
3,CCOC(=O)c1c(NC(=S)Nc2ccccc2)sc2c1CCN(C)C2,inactive
4,O=C(NC1CCCC1)C1c2ccccc2OCC(=O)N1CC(F)(F)F (stereo not given),inactive
5,CCN1CCN(C(=O)C2CCCN(S(=O)(=O)c3ccc(OC)c(OC)c3)C2)CC1 (stereo not given),inactive
6,Cc1cn([C@H]2C[C@H](O)[C@@H](CNC(=O)[C@H](N)Cc3cccnc3)O2)c(=O)[nH]c1=O,inactive
7,Cc1ccc2nc(C)c3c(c2c1)N(c1ccccc1)CC3,11.6 µM (active)
8,CC(C)CN(C(=O)CSc1ncnc2sccc12)C1CCS(=O)(=O)C1 (stereo not given),inactive
9,COCCN1Cc2cccc(C(=O)Nc3ccccc3OC)c2C1=O,inactive
10,CCOC(=O)c1ccc(-n2c(CCC(=O)O)ccc2-c2ccccc2)cc1,inactive
11,CCNC(=O)N1CCCC(C(=O)c2ccc(-c3ccccc3)cc2)C1 (stereo not given),20.6 µM (active)
12,Fc1ccccc1Cc1ccc(Cl)nn1,inactive
13,CCOC(=O)CSc1nc2c(c(=O)n(C)c(=O)n2C)n1Cc1ccccc1F,inactive
14,COc1ccc(S(=O)(=O)NCc2cccn2Cc2cccc(C)c2)cc1,inactive
15,COc1ccc(OC)c(/C(C)=N\NC(=O)c2cc3cc(Cl)ccc3n2C)c1,5.8 µM (active)
16,CS(=O)(=O)Nc1ccccc1N=C(c1ccccc1)c1ccccc1,inactive
17,COc1ccc(-c2c(C#Cc3ccccc3)c3ccccc3n2C)cc1,inactive
18,CCCn1c2ccccc2c2cnn(CC(=O)NCCCOC(C)C)c(=O)c21,23.1 µM (active)
19,Cc1ccc(-c2noc(-c3nnn(-c4cccc(C(F)(F)F)c4)c3N)n2)cc1,inactive
20,COc1ccc(OCCCn2cccc2/C=C2/C(=N)N3OC(C)=CC3=NC2=O)cc1,18.4 µM (active)
21,O=C(OCc1nnc(-c2ccccc2)o1)c1ccc2c(c1)C(=O)N(CCc1ccccc1)C2=O,inactive
22,O=C(NN1CCOCC1)c1cccc(F)c1,inactive
23,Cc1ccccc1-n1nnnc1SCCCC(=O)c1ccc(F)cc1,inactive
24,Cc1nn(-c2ccccc2)c2sc(C(=O)N(Cc3ccco3)C(C)C(=O)NC(C)(C)C)cc12 (stereo not given),13 µM (active)
25,CCC1CN(S(=O)(=O)c2cc(-c3cc(C)no3)ccc2C)c2cc(C)ccc2O1 (stereo not given),20.6 µM (active)
26,COc1ccc(C)cc1N(C(=O)Cn1nnc(-c2ccc(C)o2)n1)C(C(=O)NC1CCCC1)c1ccncc1 (stereo not given),inactive
27,COc1cccc(C(=O)NNC(=O)/C=C/c2ccccc2)c1,inactive

row,Compound,Potency
1,O=C(c1c(Cl)cccc1Cl)N1CCN(c2cccc3[nH]ccc23)CC1,inactive
2,CCC(=O)N1CCC(C(N)=O)(N2CCCCC2)CC1,inactive
3,O=C(COC(=O)c1ccc2c(c1)OCCO2)NCc1ccccc1Cl,inactive
4,O=C(O)c1ccc(Cn2cnc3c(=S)nc[nH]c32)cc1,inactive
5,CCOc1ccc2[nH]c(=S)sc2c1,18.4 µM (active)
6,CCC(C)c1ccccc1N1CC(C(=O)N2CCN(S(=O)(=O)c3ccc(F)cc3)CC2)CC1=O (stereo not given),inactive
7,COc1cc(NC(=S)NCc2ccco2)c(OC)cc1Cl,inactive
8,O=C(Nc1ccccc1Cl)N1CCC(CN2CCCC2)CC1,inactive
9,COc1cc(NS(=O)(=O)c2ccc(N=Cc3c(C)[nH]n(-c4ccccc4)c3=O)cc2)nc(OC)n1,inactive
10,Cc1ccc(NC(=O)CSCC(=O)Nc2sccc2C#N)cc1,inactive
11,Cc1ccc(/C=C/C(=O)OCC(=O)NCc2ccc(Cl)cc2)o1,inactive
12,COc1ccc(C(=O)OC(C)C(=O)NC2CCCC2)cc1S(=O)(=O)N1CCOCC1 (stereo not given),inactive
13,COc1cccc(C(NC(C)=O)c2nc(-c3cnc4ccccc4c3)cs2)c1 (stereo not given),inactive
14,O=C(CCc1ccccc1)Nc1ccnn1C1CCN(Cc2ccc(OCCO)cc2)CC1,inactive
15,O=C(Nc1ccc(F)cc1)N1CCCC(c2nc3c(nnn3Cc3ccccc3Cl)c(=O)[nH]2)C1 (stereo not given),20.6 µM (active)
16,COC(=O)c1ccc(CNC(=O)C2CCC(=O)N(Cc3ccccn3)C2)cc1 (stereo not given),inactive
17,Cc1nc2ccccc2c(C(=O)O)c1-c1ccccn1,inactive
18,CN(Cc1ccccc1)C(=O)COC(=O)c1ccccc1Nc1ccccc1,inactive
19,CC(C)(C)c1ccc(C(=O)NCC(c2ccc(Cl)cc2)N2CCOCC2)cc1 (stereo not given),23.1 µM (active)
20,CCCCc1ccc(NC(=O)NCc2cccnc2)cc1,inactive
21,CC(CCc1ccccc1)NC(=O)COC(=O)c1ccc(F)cc1 (stereo not given),inactive
22,COc1ccc(Nc2ccc3ccccc3c2)cc1,inactive
23,O=C(Cn1c(=O)n(Cc2ccco2)c(=O)c2ccccc21)NCC1CCCO1 (stereo not given),inactive
24,COC[C@@H]1NS(=O)(=O)c2ccc(Br)cc2O[C@H]1c1ccccc1,inactive
